Bioassay records from PubChem BioAssay.
Most compounds without a hit are left out; they make up all but 6.3% or so of the library.
tim23-1 inh – growth inhibitors of tim23-1 mutant yeast; S. cerevisiae tim23-1 growth, BacTiter-Glo luminescence, 24 h; inhibition, % at 20 µM; actives 1.3% (n = 330,000); AID 463212;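 active = growth inhibition of the mutant yeast at or above 50%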;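 note: temperature-sensitive mutant grown at 25 °C; plate controls were DMSO-treated mutant yeast for no effect and medium wells lacking yeast for full effect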
TIM10 inh – TIM10 yeast growth inhibition; inhibition, % at 10 µM; S. cerevisiae TIM10 strain growth, BacTiter-Glo luminescence, 24 h; actives 1.4% (n = 330,000); AID 463195;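 active = inhibition of 40% or more at the single tested concentration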;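 note: wild-type TIM10 isogenic control strain grown at permissive 25 °C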
Mdm2 MdmX PPI – inhibitors of human Mdm2/MdmX interaction; AID 485346; SaOS-2 split-luciferase Mdm2/MdmX complementation, luminescence; inhibition, % at 8 µM; actives 3% (n = 330,000);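 active = inhibition of at least 50% at 8 µM in the primary screen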
Target sequence (O15151 whole entry, looked up): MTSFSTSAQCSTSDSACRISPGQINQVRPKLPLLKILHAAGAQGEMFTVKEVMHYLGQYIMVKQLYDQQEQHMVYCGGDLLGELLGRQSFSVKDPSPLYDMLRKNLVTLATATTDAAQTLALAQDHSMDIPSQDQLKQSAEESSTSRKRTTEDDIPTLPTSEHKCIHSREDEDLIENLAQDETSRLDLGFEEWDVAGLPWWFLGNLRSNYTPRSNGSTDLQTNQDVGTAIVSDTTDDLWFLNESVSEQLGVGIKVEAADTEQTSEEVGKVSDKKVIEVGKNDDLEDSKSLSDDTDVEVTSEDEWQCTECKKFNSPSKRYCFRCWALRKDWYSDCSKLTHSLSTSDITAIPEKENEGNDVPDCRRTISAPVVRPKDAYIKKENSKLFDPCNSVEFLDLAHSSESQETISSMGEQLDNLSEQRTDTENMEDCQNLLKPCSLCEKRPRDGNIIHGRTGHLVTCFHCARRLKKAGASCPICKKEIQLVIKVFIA
Target sequence (Q00987 whole entry, looked up): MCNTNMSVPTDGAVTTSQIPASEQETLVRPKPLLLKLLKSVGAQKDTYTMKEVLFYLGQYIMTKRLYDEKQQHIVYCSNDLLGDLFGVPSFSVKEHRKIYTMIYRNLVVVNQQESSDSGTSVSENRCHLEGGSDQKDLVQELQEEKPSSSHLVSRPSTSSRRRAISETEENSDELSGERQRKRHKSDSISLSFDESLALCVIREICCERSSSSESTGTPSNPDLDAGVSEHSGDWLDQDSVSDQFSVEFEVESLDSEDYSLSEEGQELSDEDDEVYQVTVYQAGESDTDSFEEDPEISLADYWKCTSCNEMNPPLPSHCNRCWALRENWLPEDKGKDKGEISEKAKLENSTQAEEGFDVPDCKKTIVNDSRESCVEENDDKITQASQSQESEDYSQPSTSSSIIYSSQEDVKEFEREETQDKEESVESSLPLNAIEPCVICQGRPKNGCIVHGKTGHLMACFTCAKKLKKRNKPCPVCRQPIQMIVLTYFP
MPTP block – blocks calcium-induced mitochondrial swelling. isolated mouse mitochondria, Ca2+ swelling absorbance, 30 min. inhibition, % at 10 µM. actives 1.4% (n = 360,000);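 active = inhibition of 50% or more, scaled per plate between neutral and stimulator controls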;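 note: 0% = DMSO wells given calcium and 100% = 1 mM EGTA wells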
tim10-1 inh – tim10-1 yeast growth inhibition; S. cerevisiae tim10-1 ts strain growth, BacTiter-Glo, 24 h; inhibition, % at 20 µM; actives 2.2% (n = 330,000); AID 463190;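 active = inhibition of at least 40%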;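 note: mutant grown at 25 °C; 0% = DMSO wells with yeast and 100% = wells holding no yeast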
tim10-1 confirm – tim10-1 yeast growth inhibition, confirmed | AID 463213 | inhibition, % at 20 µM | shares compounds with tim10-1 inh | S. cerevisiae tim10-1 ts strain growth, BacTiter-Glo, 24 h | actives 56% (n = 7,400);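 active = inhibition of yeast growth at or above a set limit in either of two repeat tests at 20 µM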;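 note: tim10-1 mutant grown at permissive 25 °C to find synthetic lethal compounds; 0% = DMSO yeast wells and 100% = medium wells without yeast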
TIM10 conf – TIM10 yeast growth inhibition, confirmed; shares compounds with TIM10 inh; S. cerevisiae tim10 strain growth, BacTiter-Glo luminescence, 24 h; inhibition, % at 10 µM; actives 63% (n = 4,600); AID 463215;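 active = inhibition of yeast growth at or above a set limit in either of two replicates at 10 µM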;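 note: this counterscreen used the strain with wild-type TIM10; 0% = yeast with DMSO and 100% = medium wells lacking yeast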
tim23-1 conf – confirmation of tim23-1 mutant yeast growth inhibitors. shares compounds with tim23-1 inh. S. cerevisiae tim23-1 growth, BacTiter-Glo luminescence, 24 h. inhibition, % at 20 µM. actives 83% (n = 4,400). AID 463218;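 active = inhibition above about 39% in either of two replicate wells at 20 µM, limit read from the data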;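 note: temperature-sensitive tim23-1 mutant grown at 25 °C; 0% = DMSO wells with yeast and 100% = medium wells without yeast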
* hit, by the source's call; x = no result shown.

SMILES	tim23-1 inh	TIM10 inh	Mdm2 MdmX PPI	MPTP block	tim10-1 inh	tim10-1 confirm	TIM10 conf	tim23-1 conf
N/C(=N\OC(=O)Nc1ccccc1)c1cccc(C(F)(F)F)c1	63.7*	14.2	-22.4	-0.6	53.6*	41.1*	x	49.1*
COC(=O)C[C@@H]1C=C[C@H](NC(=O)Nc2ccc(OC)cc2)[C@@H](CO)O1	x	x	x	1.8	x	x	x	x
CC(C)C(=O)N(c1ccc2oc(=O)sc2c1)S(=O)(=O)c1cccs1	21.5	8.6	0.7	0.7	11.8	x	x	x
Cc1cc2nc3ccc(N(C)C)cc3nc2cc1N	50.3*	70.4*	4.6	8.2	45.8*	57.7*	72.8*	40.7*
c1csc(-c2csc3nc(CN4CCOCC4)nc(NCc4ccc5c(c4)OCO5)c23)c1	54.0*	46.7*	28.2	2.8	46.5*	37.8*	38.5*	50.6*
O=C1SC(SCc2ccccc2)=N/C1=C\c1ccco1	54.1*	42.8*	8.3	-0.9	56.7*	40.0*	48.9*	57.9*
CCCN1CCN(CCCNC(=O)c2cc3c(s2)-c2ccccc2OC3)CC1	-6.6	0.4	40.2	-0.3	-20.0	x	x	x
Cc1onc(-c2ccccc2Cl)c1C(=O)O/N=C(\N)c1cccc([N+](=O)[O-])c1	x	x	x	-0.3	x	x	x	x
COc1ccc(SN=C2C(C)=CC(=O)C=C2C)cc1	75.0*	91.3*	14.9	0.7	70.9*	73.0*	96.4*	74.5*
CC(C)CC(=O)O/N=C1\C(=O)N(c2ccccc2)c2ccccc21	54.4*	49.6*	32.0	-0.1	62.8*	58.8*	73.7*	61.7*
COc1ccc(NC(=O)Nc2ccc(F)cc2)cn1	-10.3	-3.3	-0.1	0.3	-15.0	x	x	x
CCOC(=O)C1CCN(C(=O)c2ccc(OCC(=O)Nc3cccc(C(F)(F)F)c3)cc2)CC1	54.2*	54.1*	30.9	2.7	56.3*	56.3*	53.4*	53.4*
CC(C)Oc1ccc(CN2CCC2(C)C(=O)Nc2cccc(Oc3ccccc3)c2)cc1 (stereo unspecified)	x	x	x	-0.7	x	x	x	x
Cc1cccc2c1N(CCOc1ccccc1Cl)C(=O)C2=O	55.9*	27.3	43.2	-2.0	50.5*	19.2	x	-30.4
N/C(=N\OC(=O)c1cccc(Br)c1)c1ccccc1	82.8*	83.2*	-51.0	-0.4	65.7*	58.1*	86.5*	72.9*
CC1(C)CC(=O)C(N=Nc2cc(Cl)c(Cl)c(Cl)c2)=C(O)C1	27.4	20.7	3.9	0.5	24.8	x	x	x
CCN1c2ccccc2NC2C1C(C(C)=O)C(=O)N2c1ccc(Cl)cc1 (stereo unspecified)	69.3*	52.4*	7.0	1.5	61.9*	52.7*	39.5*	50.5*
O=c1oc(-c2ccccc2Cl)nc2ccsc12	70.1*	34.5	-2.7	-1.0	43.6*	34.9*	x	59.7*
O=C1Cc2ccccc2N1c1ccccc1	-28.6	6.1	-51.8	-0.2	11.2	x	x	x
COC(=O)c1ccccc1NC(=S)NC(=O)c1ccccc1C	59.2*	69.5*	-1.2	-2.0	71.0*	65.2*	69.2*	-23.8
CCCCOC(=O)c1ccc(NC(=O)c2nn(C)cc2Br)cc1	55.3*	48.2*	-9.0	1.9	52.2*	50.2*	40.6*	67.4*
S=C(N/N=C/c1cccs1)NC1CC2CCC1C2 (stereo unspecified)	72.3*	50.4*	25.7	0.8	48.4*	46.3*	60.3*	58.2*
CCNc1ccc2noc3c2c1C(=O)c1ccccc1-3	60.2*	29.2	36.9	9.5	55.6*	44.1*	x	49.1*
C#CCOCCOCCOCCNc1nc(N2CCN(C(=O)CCCCCCCCCCNC(=O)[C@H](CCCCN)n3cc(C)nn3)CC2)nc(N2CCN(C(=O)CCCCCCCCCCNC(=O)[C@H](CCCN=C(N)N)n3cc(C[C@@H](C)CC)nn3)CC2)n1	50.5*	9.0	0.6	x	40.1*	13.3	x	63.8*
O=C(Nc1ccc(Cl)cc1C(=O)Nc1ccc(Br)cn1)c1ccco1	59.5*	44.1*	23.1	0.2	44.9*	41.9*	48.2*	57.5*
SMILES	tim23-1 inh	TIM10 inh	Mdm2 MdmX PPI	MPTP block	tim10-1 inh	tim10-1 confirm	TIM10 conf	tim23-1 conf
Cc1cc(Cl)ccc1N=c1ssnc1Cl	59.5*	39.7	16.9	2.6	52.4*	55.1*	x	77.4*
Cc1ccc(NC(=O)COC(=O)c2c(-c3ccccc3)noc2C)cc1	35.8	-1.2	-11.0	0.4	4.7	x	x	x
CCOC(=O)c1sc(-c2ccc(C(F)(F)F)cc2)nc1O	74.0*	27.1	-0.8	-0.8	45.6*	16.7	x	32.4
O=C(CSC(=S)N1CCCC1)c1cc(Br)cc(Br)c1O	51.8*	56.7*	-12.1	x	58.0*	46.2*	48.1*	65.9*
Cc1ccccc1NC(=O)c1cc(-c2ccco2)nc2ccccc12	x	x	x	1.1	x	x	x	x
N/C(=N\OC(=O)c1ccncc1)c1cccc([N+](=O)[O-])c1	12.7	16.7	-47.0	1.0	18.5	x	x	x
CCCOc1ccc(Cl)cc1/C=C1/C(=O)ON=C1C	10.4	-8.8	6.5	-1.9	35.9	x	x	x
CCOCCCNC(=O)/C(C#N)=C/c1ccc([N+](=O)[O-])o1	75.3*	67.9*	21.4	1.3	84.0*	78.9*	94.2*	73.7*
O=C(COc1ccc(CNC[C@H]2O[C@@H](n3ccc(=O)[nH]c3=O)[C@H](O)[C@@H]2O)cc1)Nc1nccs1	x	x	x	0.1	x	x	x	x
CCN1CCc2c(sc(NC(=O)c3ccc(S(=O)(=O)N4CCOCC4)cc3)c2C(N)=O)C1	-13.8	-7.6	-29.2	-0.5	-15.7	x	x	x
O=C(Nc1ccccc1Cl)N1CCCN(c2nc(-c3ccccc3)ns2)CC1	55.4*	45.9*	-4.5	13.8	43.0*	28.0	32.8*	45.0*
O=[N+]([O-])c1ccc(CNc2ccc(Cl)cc2)s1	60.6*	56.3*	2.2	1.6	56.8*	54.5*	64.8*	68.4*
CCCc1cc(C(N)=O)c(NC(=O)c2ccoc2C)s1	65.4*	34.0	4.0	-0.9	47.3*	34.0*	x	68.2*
O=C(NC1CCCC1)C(C1CC1)n1c(-c2ccnc3ccccc23)nc2ccccc21 (stereo unspecified)	x	x	x	2.6	x	x	x	x
C[C@@H]1CN([C@H](C)CO)C(=O)c2cc(C#CC3CC3)cnc2O[C@H]1CN(C)S(C)(=O)=O	x	x	x	-0.7	x	x	x	x
CCC(C)(C)C1CCc2[nH]nc(C(=O)NC3CCCC3)c2C1 (stereo unspecified)	59.2*	38.9	26.3	-0.8	41.7*	34.6*	x	57.0*
COc1cc(/C=C2\CCC(C)C3=C(c4cc(OC)c(OC)c(OC)c4)C(C#N)=C(N)OC32)cc(OC)c1OC (stereo unspecified)	x	x	x	-2.2	x	x	x	x
S=c1[nH]nc(-c2ccc(Cl)cc2)n1/N=C/C=C/c1ccco1	51.4*	36.2	-6.0	0.0	44.6*	29.5	x	37.9
Cc1ccc(NC(=O)Cc2ccc(Cl)cc2)cc1S(=O)(=O)N1CCCCCC1	27.8	14.9	4.3	29.4	20.6	x	x	x
